Data: PubChem BioAssay (EPA / NIEHS)
Inconclusive results are not listed. Calls of active or inactive are those of the source. Rule for the calls: active = hit-call score of the fitted dose curve at least 0.9, where 1 is the maximum; inconclusive = response in the unintended direction; inactive = score below 0.9.

The compounds below were run against Androgen Receptor/SRC-1 Co-activator, AR (gene 367) (UniProt P10275) (assay: OT_AR_ARSRC1_0960: Odyssey Thera (OT) 16-hour HEK293T Protein-Complementation Assay for Androgen Receptor/SRC-1 Co-activator (AID 2283353);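 note: actives raise the signal above DMSO so potency reflects increased AR and SRC-1 complex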).
In short: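 Endpoint is gain-of-signal N/C fluorescence ratio in the 488 nm channel versus DMSO, from at least 400 cells per image, measured 16 h post-dosing. Cells: HEK293T stably carrying split-Venus AR/SRC-1 complementation constructs.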

Chain of Androgen Receptor/SRC-1 Co-activator, AR (gene 367) (P10275 whole entry, looked up, the tested form may be a part): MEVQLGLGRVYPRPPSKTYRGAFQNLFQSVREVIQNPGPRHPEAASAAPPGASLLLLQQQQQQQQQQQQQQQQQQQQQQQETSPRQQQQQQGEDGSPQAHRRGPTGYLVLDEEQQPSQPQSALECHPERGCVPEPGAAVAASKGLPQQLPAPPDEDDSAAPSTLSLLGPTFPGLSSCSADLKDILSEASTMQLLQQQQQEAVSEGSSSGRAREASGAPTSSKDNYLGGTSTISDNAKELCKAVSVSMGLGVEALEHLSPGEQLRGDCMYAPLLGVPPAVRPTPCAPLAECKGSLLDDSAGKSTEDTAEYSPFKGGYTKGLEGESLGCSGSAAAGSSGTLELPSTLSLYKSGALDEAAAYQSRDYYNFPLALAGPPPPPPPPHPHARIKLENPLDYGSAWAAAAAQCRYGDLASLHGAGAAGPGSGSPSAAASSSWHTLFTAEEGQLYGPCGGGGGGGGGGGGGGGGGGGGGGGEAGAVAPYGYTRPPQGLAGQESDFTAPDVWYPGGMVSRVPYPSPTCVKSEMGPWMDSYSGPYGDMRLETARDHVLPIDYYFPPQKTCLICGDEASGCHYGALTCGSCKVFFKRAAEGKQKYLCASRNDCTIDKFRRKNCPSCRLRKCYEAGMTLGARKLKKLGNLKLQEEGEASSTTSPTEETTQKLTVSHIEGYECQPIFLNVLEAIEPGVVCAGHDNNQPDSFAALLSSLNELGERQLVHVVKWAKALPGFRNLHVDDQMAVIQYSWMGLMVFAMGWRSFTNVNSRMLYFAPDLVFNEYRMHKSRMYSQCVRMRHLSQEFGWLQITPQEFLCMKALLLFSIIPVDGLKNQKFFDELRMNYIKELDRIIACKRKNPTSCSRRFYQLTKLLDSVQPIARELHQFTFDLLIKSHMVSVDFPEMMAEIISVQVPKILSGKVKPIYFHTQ

Compound	AC50	outcome
C[C@]12CC[C@H]3C(=CCc4cc(O)ccc43)[C@@H]1CCC2=O	1.42 µM (active)	–
CCN=c1cc2oc3cc(NCC)c(C)cc3c(-c3ccccc3C(=O)OCC)c-2cc1C	0.55 µM (active)	–
CCCCCCCC/C=C\CCCCCCCC(=O)OCC(O)CO (stereo not drawn)	–	inactive
CCN=C1C=CC(=C(c2ccc(N(CC)CC)cc2)c2ccc(N(CC)CC)cc2)c2ccccc21	0.451 µM (active)	–
COCCOCCC[Si](C)(O[Si](C)(C)C)O[Si](C)(C)C	34.3 µM (active)	–
CCCCCCCCCCCCCC[P+](CCCC)(CCCC)CCCC	3.59 µM (active)	–

These compounds were tested against Androgen Receptor/SRC-1 Co-activator, AR (gene 367) (UniProt P10275) (assay: OT_AR_ARSRC1_0480: Odyssey Thera (OT) 8-hour HEK293T Protein-Complementation Assay for Androgen Receptor/SRC-1 Co-activator (AID 2283354);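 note: hits raise the complementation signal above DMSO so AC50 marks enhancers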).
In short: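 After 8 h dosing, stably expressing HEK293T cells with split-Venus AR/SRC-1 fusions were imaged (488, 635nm). The 488nm N/C ratio per image gave the endpoint, analysed in the positive direction against DMSO.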

Compound	AC50	outcome
C[C@]12CC[C@H]3C(=CCc4cc(O)ccc43)[C@@H]1CCC2=O	0.555 µM (active)	–
CCN=c1cc2oc3cc(NCC)c(C)cc3c(-c3ccccc3C(=O)OCC)c-2cc1C	12.5 µM (active)	–
CCCCCCCC/C=C\CCCCCCCC(=O)OCC(O)CO (stereo not drawn)	–	inactive
CCN=C1C=CC(=C(c2ccc(N(CC)CC)cc2)c2ccc(N(CC)CC)cc2)c2ccccc21	1.04 µM (active)	–
COCCOCCC[Si](C)(O[Si](C)(C)C)O[Si](C)(C)C	–	inactive
CCCCCCCCCCCCCC[P+](CCCC)(CCCC)CCCC	12.3 µM (active)	–

These compounds were tested against Estrogen receptor (Homo sapiens) + Estrogen receptor beta (Homo sapiens) (UniProt P03372+Q92731) (assay: OT_ER_ERaERb_1440: Odyssey Thera (OT) 24-hour HEK293T Protein-Complementation Assay for Estrogen Receptor-alpha/-beta Homodimer (AID 2283356);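 note: heteromer of ER alpha and ER beta binding domains; hits raise reporter fluorescence and both agonists and antagonists give an increase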).
In short: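 24 h exposure; HEK293T PCA cells with ERα/ERβ LBD fragments; signal rise in nuclear or whole-cell fluorescence over vehicle.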

Chain of Estrogen receptor (Homo sapiens) + Estrogen receptor beta (Homo sapiens) (P03372 whole entry, looked up, the tested form may be a part): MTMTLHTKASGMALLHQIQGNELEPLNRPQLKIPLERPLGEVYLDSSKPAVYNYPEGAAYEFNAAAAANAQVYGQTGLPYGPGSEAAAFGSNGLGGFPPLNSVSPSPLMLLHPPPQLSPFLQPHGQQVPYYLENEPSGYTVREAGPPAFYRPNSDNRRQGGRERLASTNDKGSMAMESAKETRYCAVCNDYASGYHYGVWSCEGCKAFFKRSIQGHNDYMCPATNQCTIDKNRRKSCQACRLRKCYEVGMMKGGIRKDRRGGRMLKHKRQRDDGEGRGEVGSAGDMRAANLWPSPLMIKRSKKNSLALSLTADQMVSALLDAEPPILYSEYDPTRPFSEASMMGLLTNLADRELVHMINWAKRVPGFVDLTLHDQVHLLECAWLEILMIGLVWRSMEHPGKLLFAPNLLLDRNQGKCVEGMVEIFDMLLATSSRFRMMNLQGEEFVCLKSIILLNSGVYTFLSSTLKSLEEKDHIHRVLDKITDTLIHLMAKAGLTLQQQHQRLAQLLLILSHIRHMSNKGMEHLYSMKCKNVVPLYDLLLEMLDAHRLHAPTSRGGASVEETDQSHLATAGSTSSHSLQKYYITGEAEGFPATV
Chain of Estrogen receptor (Homo sapiens) + Estrogen receptor beta (Homo sapiens) (Q92731 whole entry, looked up, the tested form may be a part): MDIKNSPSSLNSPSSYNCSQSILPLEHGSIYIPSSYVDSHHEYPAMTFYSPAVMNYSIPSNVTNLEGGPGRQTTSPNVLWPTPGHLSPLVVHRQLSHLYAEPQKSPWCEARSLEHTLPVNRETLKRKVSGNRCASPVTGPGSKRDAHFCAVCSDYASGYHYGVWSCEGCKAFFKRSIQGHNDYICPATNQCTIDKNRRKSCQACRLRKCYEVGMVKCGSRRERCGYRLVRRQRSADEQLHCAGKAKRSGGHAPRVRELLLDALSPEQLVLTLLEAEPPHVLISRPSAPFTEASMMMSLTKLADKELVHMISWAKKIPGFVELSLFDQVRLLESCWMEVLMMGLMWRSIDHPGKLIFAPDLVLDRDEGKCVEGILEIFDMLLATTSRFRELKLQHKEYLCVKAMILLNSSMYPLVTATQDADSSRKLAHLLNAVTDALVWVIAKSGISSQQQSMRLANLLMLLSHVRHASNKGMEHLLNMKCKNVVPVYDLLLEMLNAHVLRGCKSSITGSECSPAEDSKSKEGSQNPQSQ

Compound	outcome	AC50
CC(C)(C)c1cc(Cc2cc(C(C)(C)C)c(O)c(C(C)(C)C)c2)cc(C(C)(C)C)c1O	inactive	–
CCN=c1cc2oc3cc(NCC)c(C)cc3c(-c3ccccc3C(=O)OCC)c-2cc1C	inactive	–
CCCCCCCC/C=C\CCCCCCCC(=O)OCC(O)CO (stereo not drawn)	inactive	–
CCN=C1C=CC(=C(c2ccc(N(CC)CC)cc2)c2ccc(N(CC)CC)cc2)c2ccccc21	inactive	–
COCCOCCC[Si](C)(O[Si](C)(C)C)O[Si](C)(C)C	–	58.7 µM (active)
CCCCCCCCCCCCCC[P+](CCCC)(CCCC)CCCC	inactive	–

These compounds were tested against Estrogen receptor beta (Homo sapiens) (UniProt Q92731) (assay: OT_ER_ERbERb_0480: Odyssey Thera (OT) 8-hour HEK293T Protein-Complementation Assay for Estrogen Receptor-beta/-beta Homodimer (AID 2283357);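 note: active means signal gain over DMSO baseline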).
In short: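 Fluorescence gain from complemented reporter fragments on ER-beta LBD homodimer in HEK293T was quantified against DMSO controls after 8 h treatment, fixation in 4% formaldehyde and Draq5 staining.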

Chain of Estrogen receptor beta (Homo sapiens) (Q92731 whole entry, looked up, the tested form may be a part): as above

Compound	outcome	AC50
CC(C)(C)c1cc(Cc2cc(C(C)(C)C)c(O)c(C(C)(C)C)c2)cc(C(C)(C)C)c1O	inactive	–
CCN=c1cc2oc3cc(NCC)c(C)cc3c(-c3ccccc3C(=O)OCC)c-2cc1C	–	55.1 µM (active)
CCCCCCCC/C=C\CCCCCCCC(=O)OCC(O)CO (stereo not drawn)	inactive	–
CCN=C1C=CC(=C(c2ccc(N(CC)CC)cc2)c2ccc(N(CC)CC)cc2)c2ccccc21	inactive	–
COCCOCCC[Si](C)(O[Si](C)(C)C)O[Si](C)(C)C	–	51.5 µM (active)
CCCCCCCCCCCCCC[P+](CCCC)(CCCC)CCCC	inactive	–

These compounds were tested against PGR (gene 5241) (UniProt P06401) (assay: NVS_NR_hPR: NovaScreen (NVS) Nuclear Receptor Binding Assay for human Progestron Receptor (PR) (AID 2283360);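 note: active means loss of bound radioligand signal versus DMSO baseline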).
In short: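 T47D-derived receptor preparation, cell-free, with tritiated or iodinated radioligand displacement measured by scintillation 18 h post-dosing. Single 25 uM duplicate screen, then concentration series; signal loss relative to DMSO.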

Chain of PGR (gene 5241) (P06401 whole entry, looked up): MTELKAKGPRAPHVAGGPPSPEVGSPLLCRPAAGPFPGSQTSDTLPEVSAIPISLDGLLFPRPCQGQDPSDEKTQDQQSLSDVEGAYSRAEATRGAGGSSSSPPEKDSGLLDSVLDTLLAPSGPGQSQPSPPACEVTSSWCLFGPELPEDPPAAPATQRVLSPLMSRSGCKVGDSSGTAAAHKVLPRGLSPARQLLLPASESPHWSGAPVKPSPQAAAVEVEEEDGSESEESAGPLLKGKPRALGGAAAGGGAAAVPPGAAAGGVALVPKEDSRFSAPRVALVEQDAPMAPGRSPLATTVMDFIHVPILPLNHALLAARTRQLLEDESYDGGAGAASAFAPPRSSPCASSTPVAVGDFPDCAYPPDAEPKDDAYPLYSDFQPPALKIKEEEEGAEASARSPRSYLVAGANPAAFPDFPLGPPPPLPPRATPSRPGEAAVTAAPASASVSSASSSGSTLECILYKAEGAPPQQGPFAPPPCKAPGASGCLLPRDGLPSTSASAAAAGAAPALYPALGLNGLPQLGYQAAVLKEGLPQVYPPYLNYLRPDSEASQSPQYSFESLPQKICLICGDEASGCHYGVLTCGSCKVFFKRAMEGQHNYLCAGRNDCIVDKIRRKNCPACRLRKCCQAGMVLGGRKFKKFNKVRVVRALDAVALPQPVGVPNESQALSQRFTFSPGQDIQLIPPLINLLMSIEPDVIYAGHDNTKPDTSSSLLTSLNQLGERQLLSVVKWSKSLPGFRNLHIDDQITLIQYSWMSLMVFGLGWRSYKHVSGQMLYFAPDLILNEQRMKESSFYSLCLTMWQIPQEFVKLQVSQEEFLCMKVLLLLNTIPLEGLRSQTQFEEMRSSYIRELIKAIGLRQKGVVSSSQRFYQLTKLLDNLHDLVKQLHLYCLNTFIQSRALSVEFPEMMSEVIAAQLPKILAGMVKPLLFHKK

Compound	AC50	outcome
C[C@]12CC[C@H]3C(=CCc4cc(O)ccc43)[C@@H]1CCC2=O	46.7 µM (active)	–
Oc1ccc(C2(c3ccc(O)c(C4CCCCC4)c3)CCCCC2)cc1C1CCCCC1	–	inactive
c1ccc(C[P+](c2ccccc2)(c2ccccc2)c2ccccc2)cc1	–	inactive
CCN(CC)c1ccc(C=O)c(O)c1	41.7 µM (active)	–
